Laboratory results as given in PubChem BioAssay.
Values without a mark were called inactive. Where a call stands in place of a potency, no number is given. For some assays here: Potency and affinity values are given separately. The source made the active and inactive calls. Unless noted, how the calls were made is not given here.

What was measured:
[1] = antimalarial activity against Dd2 strain (AID 2302;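 active means growth inhibition above 50% at the single 2 µM test dose, taken to imply half-maximal potency below 2 µM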); details: P. falciparum Dd2 in RBCs, LDH growth readout, 72 h; at 2 µM; active compounds read high
[2] = human hepatoma cell viability loss – ATP luminescence, cytotoxicity control for P. falciparum antimalarial project, primary screen (AID 2303;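 active means inhibition above 50%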); details: HepG2 viability, 24-48 h, at 10 µM, active compounds read high
[3] = target: L-lactate dehydrogenase (Plasmodium falciparum (isolate CDC / Honduras)) (UniProt Q27743); assay: PfLDH activity inhibition – cell lysate, 3D7 strain, counter-screen for P. falciparum growth inhibition project (AID 2304); details: P. falciparum 3D7 crude extract, LDH APAD/NBT absorbance; at 2 µM; active compounds read high
[4] = inhibition of 3D7 malaria parasite growth – strain 3D7 (AID 2306); details: P. falciparum 3D7 erythrocytic growth, LDH absorbance, 72 h; at 2 µM; active compounds read high
[5] = target: Calcium-dependent protein kinase 1 (Plasmodium falciparum (isolate 3D7)) (UniProt P62344); assay: PfCDPK1 kinase inhibitors, biochemical, TCAMS library (AID 1159585; cut-off not given, nearly all actives have IC50 up to about 0.98 µM;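 further: inhibitors leave more ATP so luminescence rises with inhibition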); details: recombinant PfCDPK1, Kinase-Glo ATP depletion luminescence
[6] = target: Plasmodium falciparum protein kinase 6 (PK6, PF3D7_1337100) (UniProt Q8IDW1); assay: PfPK6 kinase inhibitors, biochemical, TCAMS library (AID 1159586); details: recombinant PfPK6, Kinase-Glo ATP depletion luminescence
[7] = target: Protein kinase 7 (PK7), Plasmodium falciparum 3D7 (PF3D7_0213400) (UniProt Q7YTF7); assay: inhibition of Plasmodium PK7 catalytic activity – biochemical, TCAMS antimalarial set, Kinase-Glo luminescence (AID 1159587); details: recombinant PfPK7, Kinase-Glo ATP depletion luminescence
[8] = target: Calcium-dependent protein kinase 4 (Plasmodium falciparum (isolate 3D7)) (UniProt Q8IBS5); assay: PfCDPK4 kinase inhibitors, biochemical, TCAMS library (AID 1159588; cut-off not given, nearly all actives have IC50 up to about 0.91 µM); details: recombinant PfCDPK4, Kinase-Glo ATP depletion luminescence
Chain of Calcium-dependent protein kinase 4 (Plasmodium falciparum (isolate 3D7)) (Q8IBS5 whole entry, looked up): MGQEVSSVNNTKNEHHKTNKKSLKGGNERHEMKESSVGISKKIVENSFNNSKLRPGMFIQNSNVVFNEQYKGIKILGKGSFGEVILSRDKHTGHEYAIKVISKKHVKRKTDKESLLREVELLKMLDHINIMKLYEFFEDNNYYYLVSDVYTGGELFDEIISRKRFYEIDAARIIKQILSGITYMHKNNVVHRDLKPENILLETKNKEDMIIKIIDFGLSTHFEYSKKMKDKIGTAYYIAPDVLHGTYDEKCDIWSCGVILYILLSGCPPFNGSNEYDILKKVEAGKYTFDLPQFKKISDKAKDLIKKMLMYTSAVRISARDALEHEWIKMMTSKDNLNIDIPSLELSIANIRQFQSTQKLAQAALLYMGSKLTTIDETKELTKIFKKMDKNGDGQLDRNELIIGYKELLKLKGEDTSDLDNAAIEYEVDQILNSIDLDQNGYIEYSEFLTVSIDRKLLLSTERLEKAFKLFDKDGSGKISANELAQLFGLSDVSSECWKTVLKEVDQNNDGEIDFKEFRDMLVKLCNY

Chain of Calcium-dependent protein kinase 1 (Plasmodium falciparum (isolate 3D7)) (P62344 whole entry, looked up): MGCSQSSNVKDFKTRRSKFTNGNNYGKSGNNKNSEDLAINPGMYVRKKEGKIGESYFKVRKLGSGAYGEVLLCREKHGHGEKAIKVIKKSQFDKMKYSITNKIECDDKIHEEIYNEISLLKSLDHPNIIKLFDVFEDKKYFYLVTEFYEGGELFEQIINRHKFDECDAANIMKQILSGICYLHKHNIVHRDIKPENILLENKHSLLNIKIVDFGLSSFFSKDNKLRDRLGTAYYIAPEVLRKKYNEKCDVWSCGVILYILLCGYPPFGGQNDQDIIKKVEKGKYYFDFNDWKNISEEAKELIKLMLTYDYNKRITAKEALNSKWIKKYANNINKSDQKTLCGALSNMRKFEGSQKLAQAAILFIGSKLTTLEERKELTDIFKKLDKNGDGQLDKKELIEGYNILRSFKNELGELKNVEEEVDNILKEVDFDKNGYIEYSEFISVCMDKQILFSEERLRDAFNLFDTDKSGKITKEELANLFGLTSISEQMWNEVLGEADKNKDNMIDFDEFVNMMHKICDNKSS
Chain of Protein kinase 7 (PK7), Plasmodium falciparum 3D7 (PF3D7_0213400) (Q7YTF7 1-343): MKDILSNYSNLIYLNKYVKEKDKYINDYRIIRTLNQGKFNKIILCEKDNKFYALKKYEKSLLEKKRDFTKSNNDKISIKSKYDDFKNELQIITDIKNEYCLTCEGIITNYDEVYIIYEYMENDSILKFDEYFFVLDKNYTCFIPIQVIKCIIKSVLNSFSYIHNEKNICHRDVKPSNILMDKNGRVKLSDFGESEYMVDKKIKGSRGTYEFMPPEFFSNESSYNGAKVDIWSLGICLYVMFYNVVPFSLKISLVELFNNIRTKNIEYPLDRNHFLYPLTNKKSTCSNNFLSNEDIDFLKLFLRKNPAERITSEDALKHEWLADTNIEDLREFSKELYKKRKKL
Chain of Plasmodium falciparum protein kinase 6 (PK6, PF3D7_1337100) (Q8IDW1 1-305): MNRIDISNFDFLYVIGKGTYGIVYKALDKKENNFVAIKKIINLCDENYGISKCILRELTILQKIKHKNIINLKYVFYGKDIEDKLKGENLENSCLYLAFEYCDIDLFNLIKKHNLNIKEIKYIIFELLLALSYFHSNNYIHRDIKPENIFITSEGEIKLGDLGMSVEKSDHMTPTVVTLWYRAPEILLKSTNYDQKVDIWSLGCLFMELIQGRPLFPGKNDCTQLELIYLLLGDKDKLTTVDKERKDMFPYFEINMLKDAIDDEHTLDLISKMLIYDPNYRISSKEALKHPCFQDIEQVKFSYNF
Chain of L-lactate dehydrogenase (Plasmodium falciparum (isolate CDC / Honduras)) (Q27743 whole entry, looked up): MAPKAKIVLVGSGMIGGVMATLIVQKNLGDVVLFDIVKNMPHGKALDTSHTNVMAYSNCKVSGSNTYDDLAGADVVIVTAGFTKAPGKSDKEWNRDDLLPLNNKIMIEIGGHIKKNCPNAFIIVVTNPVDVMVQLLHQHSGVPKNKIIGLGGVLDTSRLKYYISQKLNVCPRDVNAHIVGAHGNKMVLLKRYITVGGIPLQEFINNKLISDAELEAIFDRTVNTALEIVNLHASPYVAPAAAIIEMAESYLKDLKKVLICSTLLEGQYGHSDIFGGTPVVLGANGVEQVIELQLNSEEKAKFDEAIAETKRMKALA

Row | SMILES | growth inhibition [1] | inhibition [2] | inhibition [3] | growth inhibition [4] | outcome [5] | outcome [6] | outcome [7] | outcome [8]
1 | CCCCOC(=O)c1ccc(Nc2cc(C)nc3ccc(OC)cc23)cc1 | 96% (active) | 4% | -5% | 100% (active) | inactive | inactive | inactive | inactive
2 | CC(C)NCc1ccc(-c2cccc(NC(=O)c3cccc(Cl)c3)c2)cc1 | 87% (active) | 24% | 1% | 100% (active) | inactive | inactive | inactive | inactive
3 | O=C(/C=C/c1ccc(Cl)c(Cl)c1)NCCCCCN1CCC(NC(=S)Nc2ccc(Cl)cc2Cl)CC1 | 47% | 53% (active) | -1% | 99% (active) | inactive | inactive | inactive | inactive
4 | C=C(NC(=O)c1cc(C)cc(C)c1)C(=O)OC | -2% | 21% | -3% | 95% (active) | inactive | inactive | inactive | inactive
5 | CCN(CC)CCNc1ccnc2ccc3ccccc3c12 | 67% (active) | 5% | 6% | 100% (active) | inactive | inactive | inactive | inactive
6 | Clc1ccccc1OCc1ccccn1 | 2% | 2% | -3% | 85% (active) | inactive | inactive | inactive | inactive
7 | OC1(C(F)(F)F)CC(c2ccccc2)=NN1c1nncc(-c2ccccc2)n1 (stereo unspecified) | 3% | -3% | -5% | 99% (active) | inactive | inactive | inactive | inactive
8 | Cc1c(F)cc(C(=O)NC2CC2)cc1-c1ccc2c(cnn2S(=O)(=O)c2ccc(Cl)s2)c1 | 50% (active) | 24% | -4% | 81% (active) | inactive | inactive | inactive | inactive
9 | OCC1CCN(Cc2ccc(-c3ccc(-c4nc5ccc(F)cc5[nH]4)s3)cc2)CC1 | 98% (active) | 14% | -3% | 101% (active) | inactive | inactive | inactive | inactive
10 | COc1ccc(CNCc2ccsc2)cc1-c1ccc(S(=O)(=O)NCCN2CCCC2)s1 | 34% | 39% | -7% | 101% (active) | inactive | inactive | inactive | inactive
11 | O=C(Nc1ccc(OC2CCN(Cc3ccc(F)cc3)C2)c(Cl)c1)c1cccs1 (stereo unspecified) | 97% (active) | 21% | 2% | 98% (active) | inactive | inactive | inactive | inactive
12 | COc1ccc(CN2CCC(Oc3cccc(NC(=O)c4ccc(C(F)(F)F)cc4)c3)CC2)cc1 | 20% | 35% | -6% | 95% (active) | inactive | inactive | inactive | inactive
13 | Cc1cc(C)c(NC(=O)N[C@H]2CCN(CCCCCNC(=O)/C=C/c3ccc(Cl)c(Cl)c3)C2)c(C)c1 | 3% | 12% | -4% | 91% (active) | inactive | inactive | inactive | inactive
14 | Cc1ccc(C2=NNC3(S2)C(=O)N(C)c2ccccc23)cc1 (stereo unspecified) | 12% | 36% | 5% | 82% (active) | inactive | inactive | inactive | inactive
15 | Cc1csc(-c2nc(NCCc3c(C)noc3C)ncc2-c2ccsc2)n1 | 82% (active) | 6% | -4% | 90% (active) | inactive | inactive | inactive | inactive
16 | CCCCN(CCCC)C(=NCCCCCCN=C(NC(N)=NCc1ccc(Cl)c(Cl)c1)N(CCCC)CCCC)NC(N)=NCc1ccc(Cl)c(Cl)c1 | 96% (active) | 9% | -7% | 100% (active) | inactive | inactive | inactive | inactive
17 | FC(F)(F)c1ccc2nc(-c3ccc(-c4ccc(CN5CCN(c6cnccn6)CC5)cc4)s3)[nH]c2c1 | 99% (active) | 23% | -7% | 101% (active) | inactive | inactive | inactive | inactive
18 | Cn1ccnc1Sc1ncccc1[N+](=O)[O-] | 2% | 0% | -3% | 96% (active) | inactive | inactive | inactive | inactive
19 | Cc1ccc(F)cc1S(=O)(=O)Nc1cccc(CCN2CCC(N3CCCCC3)CC2)c1 | 9% | 15% | 5% | 96% (active) | inactive | inactive | inactive | inactive

Row | SMILES | growth inhibition [1] | inhibition [2] | inhibition [3] | growth inhibition [4] | outcome [5] | outcome [6] | outcome [7] | outcome [8]
20 | O=C(NCc1ccc(F)cc1)Nc1ccc(-c2ccc(-c3nc4ccccc4[nH]3)cc2)cc1 | 98% (active) | 43% | 4% | 101% (active) | inactive | inactive | inactive | inactive
21 | Oc1ccc(Cl)c2c1C(c1ccccc1)=NCC2 | 43% | -9% | -4% | 95% (active) | inactive | inactive | inactive | inactive
22 | CC1(C)N=C(N)N=C(N)N1OCc1cccs1 | -1% | 60% (active) | -4% | 93% (active) | inactive | inactive | inactive | inactive
23 | Cc1ccnc2nc(C(=O)Nc3cc(C(F)(F)F)ccc3N3CCCCC3)nn12 | 94% (active) | 7% | -5% | 96% (active) | inactive | inactive | inactive | inactive
24 | COc1cc(NC2=NS(=O)(=O)c3cc(Cl)ccc3N2C)cc(OC)c1OC | 100% (active) | -6% | -2% | 101% (active) | inactive | inactive | inactive | inactive
25 | COc1ccc(CNC2Cc3ccccc3C2)cc1-c1ccc(OC)c(S(=O)(=O)NCCN2CCCC2)c1 | 97% (active) | 31% | -9% | 101% (active) | inactive | inactive | inactive | inactive
26 | COc1c(C2CCN(CCCCNC(=O)c3cccc(-c4ccc(C(F)(F)F)cc4)c3)CC2)ccc2c1CCCC2 | 45% | 50% (active) | -4% | 92% (active) | inactive | inactive | inactive | inactive
27 | CCOC(=O)CNC(=O)N1CCN(C(=O)NCC(=O)OCC)CC1 | 0% | -9% | -2% | 93% (active) | inactive | inactive | inactive | inactive
28 | CC1=C(C(=O)Nc2cc3cn[nH]c3cc2F)C(c2cccc(NS(C)(=O)=O)c2)CC(=O)N1 (stereo unspecified) | 97% (active) | -10% | -4% | 96% (active) | inactive | inactive | inactive | inactive
29 | COc1ccc2c(c1C1CCN(CCCCNC(=O)c3ccc(NC(=O)c4ccc(Cl)cc4)cc3)CC1)CCCC2 | 99% (active) | 19% | -2% | 101% (active) | inactive | inactive | inactive | inactive
30 | Cc1noc(C)c1-c1cccc(CNCc2cccc(-c3cccc(-c4nc5ccc(F)cc5[nH]4)c3)c2)c1 | 73% (active) | 18% | 3% | 103% (active) | inactive | inactive | inactive | inactive
31 | CN(CCc1ccccn1)c1cccc2c1nc(-c1cccnc1)n2CCNCc1ccccc1 | 97% (active) | 12% | 2% | 90% (active) | inactive | inactive | inactive | inactive
32 | CCN(CC)CCN(Cc1ccc(-c2ccc(C(F)(F)F)cc2)cc1)C(=O)Cn1c(CCc2cc(F)c(F)cc2F)nc(=O)c2ccccc21 | 50% (active) | 39% | -4% | 99% (active) | inactive | inactive | inactive | inactive
33 | CCOc1ccc(NC(=O)c2ccc(CN3CCCN(Cc4cccc(O)c4)CC3)cc2)cc1 | 9% | 44% | 0% | 85% (active) | inactive | inactive | inactive | inactive
34 | CN(C)CCCNc1ncnc2c1[nH]c1ccc(Br)cc12 | 19% | 3% | 3% | 100% (active) | inactive | inactive | inactive | inactive
35 | NCc1cccc(-c2cccc(CNC3CCN(Cc4ccccc4)CC3)c2)c1 | 45% | 9% | 2% | 100% (active) | inactive | inactive | inactive | inactive
36 | COc1cccc(N(CCCN2C(=O)c3cccc4cccc(c34)C2=O)C(=O)c2ccccc2C)c1 | 70% (active) | 20% | -7% | 86% (active) | inactive | inactive | inactive | inactive
37 | CN(C)CCNCc1cccc(-c2ccc3c(Nc4ccc(Oc5ccccc5)cc4)ccnc3c2)c1 | 99% (active) | 31% | 2% | 101% (active) | inactive | inactive | inactive | inactive
